# Experimental data published in the supplement of paper PMC4894684.
# Structures can show the parent of a compound that is named as a salt. ± gives the standard deviation of the averaged measurements.
# System: Toxoplasma gondii RH (in HFF)
# Test: parasite growth relative to the screen mean (all compounds = 100%); higher = less inhibition of parasite growth
# Details: 5 µM; 72 h; oxygen 21 %
# Outline: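 Growth values are relative to the mean of the whole screen and averaged over duplicate screens, with all compounds together set to 100%. Parasites (RH β-Gal–GFP Toxoplasma, MOI 1:5) were added within 2 h of pinning compounds at 5 µM final onto confluent human foreskin fibroblasts and grown 72 h at 21% O2. Parasite number came from CPRG β-Gal readings against in-plate standard curves.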
row,Structure (SMILES),parasite growth [%]
1,CC(C(=O)O)c1ccc(-c2ccccc2)c(F)c1 (centres undefined) [Flurbiprofen],139 ± 26
2,CN1CCC(=C2c3ccccc3C=Cc3ccccc32)CC1 [Cyproheptadine hydrochloride],12.1 ± 16
3,Cc1noc(NS(=O)(=O)c2ccc(N)cc2)c1C [Sulfisoxazole],108 ± 1.1
4,Nc1nc(N)nc(-c2cc(Cl)ccc2Cl)n1 [Irsogladine maleate],127 ± 27
5,COP(=O)(OC)OC(c1ccc(Cl)cc1)P(=O)(OC)OC (centres undefined),79.4 ± 28
6,OCCN(CCO)c1nc(N2CCCCC2)c2nc(N(CCO)CCO)nc(N3CCCCC3)c2n1 [Dipyridamole],142 ± 1.7
7,CCn1c(=O)[nH]c2ccccc21,67.92 ± 0.3
8,Oc1ccc(Nc2nc(-c3ccc(Cl)cc3)cs2)cc1,26.9 ± 8
9,C[C@H]1O[C@H](O[C@H]2[C@H](O)[C@@H](O)[C@@H](O[C@H]3[C@H](O)[C@@H](O)C(O)O[C@@H]3CO)O[C@@H]2CO)[C@H](O)[C@@H](O)[C@@H]1N[C@H]1C=C(CO)[C@@H](O)[C@H](O)[C@H]1O (some centres undefined) [Acarbose],114 ± 36
10,O=C(O)Cn1c(C(=O)Nc2nc(-c3ccccc3Cl)cs2)cc2ccccc21,133 ± 2.8
11,CCCCC1CCC(c2nc(-c3ccncc3)no2)CC1 (centres undefined),81.9 ± 14
12,O=C(Nc1ccncc1)c1cc([N+](=O)[O-])ccc1Cl,< 0
13,"FC(F)(F)c1cc(COC2CCCNC2c2ccccc2)cc(C(F)(F)F)c1 [L-733,060 hydrochloride]",29.6 ± 16
14,CC(=O)N[C@@H](Cc1c[nH]c2ccccc12)C(=O)OCc1cc(C(F)(F)F)cc(C(F)(F)F)c1,108 ± 52
15,Cc1cc(Cn2cnc3c2CC(C(=O)O)N(C(=O)C(c2ccccc2)c2ccccc2)C3)ccc1N(C)C (centres undefined),130 ± 23
16,CCCC[C@@H](C=O)NC(=O)[C@H](CC(C)C)NC(=O)OCc1ccccc1 [Calpeptin],19.9 ± 4.8
17,Nc1ncnc2n[nH]c(Nc3ccc(F)cc3)c12,94.4 ± 26
18,Cn1cc(/C=C2\C(=O)Nc3cccnc32)c2ccccc21,131 ± 5.3
19,O=C(NCC1CCCCN1)c1cc(OCC(F)(F)F)ccc1OCC(F)(F)F (centres undefined) [Flecainide acetate],130 ± 7.9
20,O=C1CC2(CCCC2)CC(=O)N1CCNCC1COc2ccccc2O1 (centres undefined),152 ± 13

row,Structure (SMILES),parasite growth [%]
1,COc1ccc(Nc2nccc(NCCO)n2)cc1 [Cardiogenol C hydrochloride],122 ± 4.2
2,CC(C)SC(=N)N [S-Isopropylisothiourea hydrobromide],97.1 ± 3.1
3,COc1ccc(Nc2ncnc3ccc(OC)cc23)cc1 [MPMQ hydrochloride],146 ± 14
4,COc1cc(-c2ccc(=O)[nH]n2)ccc1OC(F)F [Zardaverine],103 ± 8.7
5,Nc1nc2ccc(OC(F)(F)F)cc2s1 [Riluzole hydrochloride],88.1 ± 11
6,Oc1ccc(/C=C/c2cc(O)cc(O)c2)cc1 [Resveratrol],112 ± 56
7,C[C@@H](NCc1cc(Br)cc2[nH]c(=O)c(=O)[nH]c12)P(=O)(O)O,109 ± 3.7
8,N[C@@H](CSC(c1ccccc1)(c1ccccc1)c1ccccc1)C(=O)O [S-Trityl-L-cysteine],118 ± 8.6
9,CN1CCN(C2=Cc3ccccc3Oc3ccc(Cl)cc32)CC1,31.7 ± 7.6
10,Oc1cc2c(cc1O)C(c1ccccc1)CNCC2 (centres undefined),162 ± 47
11,Cc1ccc(/C=N/NC(=O)c2ccccc2Oc2ccccc2)o1,72.7 ± 4.9
12,CCCCCCN(CCCCCC)C(=O)Cc1c(-c2ccc(Cl)cc2)[nH]c2ccc(Cl)cc12,175 ± 22
13,O=C1C(=O)N(Cc2ccc(Cl)c(Cl)c2)c2ccccc21 [Apoptosis Activator 2],120 ± 3.4
14,CC(/C=C/c1cccc(Oc2ccc(F)cc2)c1)N(O)C(N)=O (centres undefined),184 ± 12
15,CC(C)NCC(O)COc1ccc(CCOCC2CC2)cc1 (centres undefined) [Betaxolol hydrochloride],89.4 ± 13
16,NCCc1c[nH]cn1 [Histamine dihydrochloride],80.2 ± 36
17,OC[C@H]1O[C@@H](n2cnc3c(N[C@H]4CCC[C@@H]4O)ncnc32)[C@H](O)[C@@H]1O,140 ± 10
18,O=C(Nc1ccccc1)C12CC1C(=NO)c1ccccc1O2 (centres undefined),77.3 ± 29
19,O=[N+]([O-])c1cccc2c(Br)[nH]nc12 [3-Bromo-7-nitroindazole],123 ± 5.8
